The values that follow come from ChEMBL document CHEMBL4513216, “Probing the Open Global Health Chemical Diversity Library for Multistage-Active Starting Points for Next-Generation Antimalarials” (ACS Infect Dis, 2020).

Hit rate of the full screen: of about 69,000 compounds, about 8,600 (12%) showed an effect of 50% or more. This is one part of a sample in which strong results are shown more often than they occur.

This experiment deals with Plasmodium berghei. Put plainly: Screen against P. berghei liver stage (PbLuc), transformed with Luciferase, at 10uM. Type of experiment: functional, HepG2. The following applies: tested at 10 uM.
As for `CC1CCN(C(=O)c2cc(NC(=O)c3ccccc3)n(C)n2)CC1`, the INHIBITION is 26.4%.
On to `CC(OCC1CC1)C(=O)N1CCCN(Cc2cnn(C)c2)CC1` (stereo not given), for which the INHIBITION was 60.5%.
For `CCOc1ccc(Oc2cc(CN)ccn2)cc1`, the INHIBITION came out at -5.69%.
The value for `CCOc1ncccc1NC(=O)N1CCOCC1C` (stereo not given) was 52.2%.
The value for `O=c1[nH]c2cn(-c3ccccc3)c(=O)n2[nH]1` was 14.2%; that for `Cc1ccc(-c2nnc(CNCCn3cccn3)o2)cc1` was 37.9%; that for `COc1cc(OCC(=O)NCCc2ccccc2)cc(OC)c1OC` was -13.2%.
Turning to `CCc1nc(C(=O)N2CCN(C)CC2)nn1-c1ccccc1Cl`, the INHIBITION is given as 34.7%.
The figure for `Cc1nn(C)c2nc(N(C)CC3CCN(CC(C)C)C3)sc12` (stereo not given) is 74.3%.
The figure for `Cc1nnc2n1CC(CNc1ncnc3ccccc13)CC2` (stereo not given) is 22%.
Consider `COc1ccccc1NC(=O)C1(c2ccccc2)CCOCC1`, for which the INHIBITION is listed as 6.26%.
The value for `O=C(NCC1CC2(CO1)CN(c1nncs1)C2)C1CCC1` (stereo not given) was 1.36%.
The value for `COC(=O)[C@H]1CN(C(=O)c2cscn2)C[C@@H]1c1ccc(F)cc1` was 32.8%.
The figure for `Cc1ccc(-c2nnc(SCC(=O)O)n2-c2ccc(C)cc2)cc1` is 33.5%; for `CC(=O)Nc1nc(C2CCN(C(C)=O)CC2)cs1` it is 27.9%.
With `CN(C)Cc1cccc(C(=O)N2CCCC(n3cncn3)C2)c1` (stereo not given), the INHIBITION is reported as 29.2%.
The value for `CCN1CCN(c2ccc(C(=O)NCCn3ccnc3)cc2F)CC1` was 38.8%; that for `Cc1noc(C)c1C(=O)N1CCCN(Cc2nccn2C(C)C)CC1` was 4.1%.
The value for `CN1CCN(C2CCN(c3ccnc(-c4ccccc4)n3)CC2)C1=O` was 91.1%; that for `CCC(Cn1ccnc1)n1cnc2scc(C)c2c1=O` (stereo not given) was 14.9%; that for `CN(C(=O)CC1=CCCCC1)C1CCCN(CCc2ccccc2)C1` (stereo not given) was 59.2%.
The value for `CN(Cc1ncnn1C)c1ccnc(Cc2ccccc2)n1` was -7.16%; that for `c1ccc(NCc2cnc3n2CCN(CC2CCOC2)CC3)nc1` (stereo not given) was 27.6%; that for `CSCCC(NC(N)=O)C(=O)NCc1ccc(-n2cccn2)cc1` (stereo not given) was 56.6%.
On to `c1cc(CNCc2ccnc(N3CCOCC3)c2)c2c(c1)OCO2`, for which the INHIBITION was determined as -35.2%.
For the compound `N#CC1CCCN(C(=O)Cn2ncc(N3CCCC3)cc2=O)C1` (stereo not given), the INHIBITION is given as 44.9%.
In the case of `COCC(=O)N1CC[C@@H](O)[C@@H]1Cc1ccccc1`, the INHIBITION was 37.5%.
The value for `NC(c1ccc(F)cc1)c1cccs1` (stereo not given) was 55%; that for `CCNc1ccnc(CN2CCCC2C(=O)Nc2nccs2)c1` (stereo not given) was 85.1%; that for `O=C(CN1CCN(C(=O)c2ccccc2)CC1)Nc1ccc(Br)cn1` was 47.3%.
The figure for `C=C1C(C)(C)[C@@H]2CC[C@]1(C(=O)N1CCC(n3cc(CCO)nn3)CC1)C2` is -10.9%.
The figure for `N#Cc1ccc(N2CCCN(c3nccs3)CC2)nc1` is -28.2%; for `Cc1ccccc1-c1cc(NC(=O)Cn2ccccc2=O)n(C)n1` it is -3.94%; for `CC(O)CN1CCN(Cc2cccc(C(=O)N3CCCCC3)c2)CC1` (stereo not given) it is 37.9%.
Consider `COc1cc(C)nc(N2CCN(C(=O)CCc3ccncc3)CC2)n1`, for which the INHIBITION is given as 7.18%.
Regarding `c1ccc(C2CN(c3ncnc4[nH]cnc34)CCO2)cc1` (stereo not given), the INHIBITION came to -66.9%.
The value for `CN(C)C(=O)C1OC2(CCN(C(=O)c3ccoc3)CC2)c2ccccc21` (stereo not given) was 22.2%.
The value for `CC(=O)N1CCN(Cc2ccc(C)o2)CC2(CC(=O)N(C)C2)C1` (stereo not given) was 3.81%; that for `CN(C)S(=O)(=O)N1CC[C@]2(C[C@@H](OCc3ccccn3)CO2)C1` was 39.4%.
The figure for `Cc1cc(C(=O)N2CCCC2c2noc(C(C)C)n2)c(C)o1` (stereo not given) is 4.52%.
For the compound `CCN(CC(=O)NC)C(=O)c1sc(Cc2ccccc2)nc1C`, the INHIBITION was determined as -16%.
The value for `O=C(NCc1nncn1-c1ccccc1)C1CC1` was -21.8%; that for `CCS(=O)(=O)NCCN(CCO)C1CCc2ccccc21` (stereo not given) was 29.4%.
In the case of `Fc1cnc(NCC2Cn3nnc(-c4ccccc4)c3CO2)nc1` (stereo not given), the INHIBITION was 50.9%.
The figure for `Cn1ncc2c(=O)[nH]c(CN3CCc4ccccc4C3)nc21` is 40%; for `c1cc(N2CCCC2c2cnccn2)ncn1` (stereo not given) it is -3.31%; for `CC(Cc1cccnc1)Nc1ncnc2cccc(F)c12` (stereo not given) it is -3.43%.
The value for `O=C(c1ccc(Cl)cc1)N1CCC(N2CCCOC2=O)CC1` was 48.2%; that for `Cc1cc(C)n(CCC(=O)N2CCCC(n3cncn3)C2)n1` (stereo not given) was 64.7%; that for `COCC(=O)N1CCC2(C1)c1ccccc1S(=O)(=O)N2C` (stereo not given) was 65.3%.
The figure for `COc1ccccc1CN(Cc1nc(C)no1)C1CC1` is 17.4%.
Regarding `CCc1cnc(N2CCc3ncnc(N4CCN(C)CC4)c3CC2)nc1`, the INHIBITION is listed as 36.2%.
The figure for `CCOc1ccccc1C(=O)N(C)C(C)c1ccc(S(C)(=O)=O)cc1` (stereo not given) is -162%.
Regarding `Cc1cc(C(=O)N(C)C)c2c(Br)cccc2n1`, the INHIBITION was 40.7%.
The figure for `Cc1ccccc1NC(=O)N1CCN(C(=O)C2CC2)[C@@H]2CS(=O)(=O)C[C@@H]21` is -5.22%.
